Source: PubChem BioAssay (several laboratories)
STAT1 inh: STAT1 signaling inhibitors, primary screen, cell-based, HTS, luciferase reporter; hit rate 0.35% among 200,000; AID 920, 2007; NIH 3T3 STAT1-luciferase reporter, IFN-gamma, luminescence; inhibition, % at 5.5 µM;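 active = inhibition above a set limit, the mean inhibition across all tested compounds plus 3 SD, cut at about 34% in these data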;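 note: 0% = IFN-gamma with DMSO and 100% = IFN-gamma with 300 µM nifuroxazide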
Platelet DG rel: inhibitors of platelet dense granule secretion, primary screen, cell-based, MLPCN, human platelets. hit rate 0.22% among 300,000. inhibition, %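 (compounds screened at 7.5 µM in platelet-rich plasma)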. AID 1663, 2009. human platelet-rich plasma, SFLLRN dense granule ATP release, luminescence;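 active = mean replicate score, as percent of positive control, at or above 50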
PPC-1+TRAIL kill: compounds killing PPC-1 cancer cells with TRAIL present, primary screen, TRAIL potentiator project, ATPLite luminescence, uHTS; PPC-1 cells + TRAIL, ATPLite viability luminescence; hit rate 0.41% among 220,000; cell killing (% activity), % at 4 µM or 5 µM; AID 1443, 2008;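 active = cell killing above 50% in the first pass at 4 µM, then a duplicate retest at 5 µM averaging 50% or more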;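 note: plate controls were cells with TRAIL plus DMSO for no effect and medium-only wells lacking cells for full effect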
C8 TRAIL sens: viability loss with TRAIL in NB7+C8 cells, primary screen, TRAIL sensitizer project, cell-based, ATPlite luminescence; hit rate 1% among 360,000; inhibition (viability loss, TRAIL sensitization), % at 10 µM; AID 624354, 2012;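 active = compounds causing at least 50% loss of cell viability in the single-dose screen, relative to plate controls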
STAT3 inh-1: IL-6 driven STAT3 reporter inhibitors, primary screen, U3A cells, luciferase, luminescence, MLSCN library | IL-6 STAT3-luciferase reporter; host cell line lacks STAT1 | inhibition, % at 5.5 µM | hit rate 0.89% among 190,000;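 active = inhibition above the mean inhibition across all screened compounds plus 3 SD, cut at about 44% in these data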;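 note: 0% = DMSO only wells and 100% = 100 µM nifuroxazide control wells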
STAT3 inh-2: STAT3 reporter inhibitors, retest of hits, confirmation, U3A cells, luciferase, luminescence; AID 1265, 2008; IL-6 STAT3 luciferase reporter; cell line lacks STAT1; hit rate 45% among 1,200; shares compounds with STAT3 inh-1; inhibition, % at 5.7 µM;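 active = inhibition above the hit cutoff computed for the primary STAT3 screen, cut at about 44% in these data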;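 note: 0% = IL-6 plus DMSO and 100% = IL-6 plus nifuroxazide control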
NFkB inh STAT3ct: NF-kB reporter inhibitors in human cells, confirmation, counter-screen for STAT3 inhibitor project, cell-based, HEK293T, luciferase, TNF-alpha stimulus | shares compounds with STAT3 inh-1 | TNF-alpha induced | inhibition, % at 5.7 µM | hit rate 36% among 1,200;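 active = inhibition above the mean of solvent-only control wells plus 3 SD, cutoff set per campaign, cut at about 13% in these data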;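 note: 0% = TNF-alpha with DMSO and 100% = TNF-alpha with MG high control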
STAT1 inh 2: STAT1 reporter inhibitors, IFN-gamma induced, confirmation, counter-screen for STAT3 inhibitor project, cell-based, NIH 3T3, luciferase luminescence. NIH 3T3 STAT1-luciferase reporter. inhibition, % at 5.7 µM. hit rate 27% among 1,200. shares compounds with STAT3 inh-1;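 active = inhibition above the mean plus 3 SD of solvent-only control wells, limit set per screening run, cut at about 16% in these data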;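 note: 0% = DMSO with IFN-gamma and 100% = nifuroxazide control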
An asterisk follows results filed as active; · = no result given. Only some compounds are listed: those with a hit (about 1.6% of all), similar ones and a draw of the others.

SMILES | STAT1 inh | Platelet DG rel | PPC-1+TRAIL kill | C8 TRAIL sens | STAT3 inh-1 | STAT3 inh-2 | NFkB inh STAT3ct | STAT1 inh 2
Cc1ccc(SCc2cn3c(C)csc3n2)cc1 | -28 | 3 | 40 | 30 | 54* | 22 | -21 | -70
COC(=O)c1cccc(NC(=O)CSc2nc3cccnc3n2C)c1 | 7 | · | 9 | 5 | 57* | 48* | 4 | 7
Cc1ccc(-n2[nH]c(C)c(C=Nc3ccc4[nH]c(=O)[nH]c4c3)c2=O)cc1 | 4 | 6 | 24 | 23 | -15 | · | · | ·
CCc1cc(C(=O)Nc2cc(S(=O)(=O)N3CCCCC3)ccc2N2CCN(C)CC2)sc1C | · | · | · | -16 | · | · | · | ·
COC(=O)c1ccc(-c2nc3cc(N)ccc3o2)cc1 | 3 | 6 | 32 | 56* | 59* | 31 | 1 | -48
CCCc1cc(C(=O)Nc2cccc(-c3nn[nH]n3)c2)sc1C | · | · | · | -4 | · | · | · | ·
COc1ccc(NS(=O)(=O)c2cccc(NC(=O)c3ccc(S(=O)(=O)N4CCCCCC4)cc3)c2)cc1 | 20 | -17 | 16 | 25 | 61* | 69* | 23* | 25*
CCN(CC)S(=O)(=O)c1ccc(NC(=O)c2ccc(CN3CCOCC3)cc2)cc1 | 11 | -6 | 17 | 27 | 66* | 80* | 26* | 7
COc1cccc(N(C(=O)CCl)C(C(=O)NCCc2ccccc2)c2cccs2)c1 (centres undefined) | 18 | -4 | 35 | 96* | 63* | 95* | 22* | 25*
NC(=S)n1[nH]c(-c2ccc([N+](=O)[O-])cc2)c(N=Nc2ccc(Cl)cc2)c1=O | 27 | · | 26 | 59* | 61* | 54* | 14* | 37*
CCOc1cc(S(=O)(=O)NCc2ccncc2)ccc1Cl | 34 | 23 | -4 | 29 | 84* | 85* | 34* | 27*
Cc1ccc(COC(=O)c2nn(C)c(=O)c3ccccc23)cc1 | 20 | 3 | 12 | 34 | 52* | 47* | 17* | 21*
O=C(NCc1ccccc1)C1c2ccccc2OCC(=O)N1CC(F)(F)F (centres undefined) | · | · | · | -7 | · | · | · | ·
CCOc1ccc(-c2nnc(-c3ccccc3)o2)cc1 | 19 | 9 | 27 | 58* | 66* | 38 | 4 | -61
Cc1ccc(NC(=O)C2(C)CCN2Cc2ccccc2OC(F)F)cc1 (centres undefined) | · | · | · | 16 | · | · | · | ·
Cc1ccc(S(=O)(=O)N2C[C@H]3C(=O)C[C@@H](c4ccc(Cl)cc4)N(S(=O)(=O)c4ccccc4C)[C@H]3C[C@H]2c2ccc(Cl)cc2)cc1 | · | · | · | 1 | · | · | · | ·
O=C(Nc1ccc(S(=O)(=O)N2CCCC2)cc1)c1cnccn1 | 10 | 4 | 8 | -3 | 4 | · | · | ·
Cc1ccc(O)c(N=CC2=C(O)c3ccccc3C2=O)c1 | -25 | 20 | 17 | 23 | -49 | · | · | ·
N=c1c2c(n(Cc3ccc(Cl)c(Cl)c3)c3c1CCC3)CCCC2 | 28 | -1 | 42 | 65* | 61* | 24 | 9 | 25*
c1csc(-c2csc3ncnc(NCCCN4CCOCC4)c23)c1 | 15 | 1 | 19 | 10 | 46* | 31 | 8 | 15
Clc1cccc(Cc2c(C3CCCCC3)nc3c4ccccc4ccn23)c1 | · | · | · | 1 | · | · | · | ·
S=C(NCCc1ccccc1)Nc1cccc2cnccc12 | 26 | 7 | 20 | 10 | 68* | 73* | 25* | 23*
Oc1ccc2ccccc2c1N=Nc1ccc(F)cc1 | · | -2 | 5 | 19 | · | · | · | ·
CCCCC1(CO)C(=O)N(c2ccccc2)N(c2ccccc2)C1=O | · | -13 | -14 | -6 | · | · | · | ·
Cc1ccc(NC(=S)N/N=C/c2ccc(Cl)c([N+](=O)[O-])c2)cc1 | -2 | 7 | -13 | -21 | 3 | · | · | ·
SMILES | STAT1 inh | Platelet DG rel | PPC-1+TRAIL kill | C8 TRAIL sens | STAT3 inh-1 | STAT3 inh-2 | NFkB inh STAT3ct | STAT1 inh 2
N=c1c2c(n(Cc3ccc([N+](=O)[O-])cc3)c3c1CCC3)CCCC2 | 4 | 0 | -2 | 14 | 13 | · | · | ·
COc1ccc(CNC(=O)Cc2nn(C)c(=O)c3ccccc23)cc1 | 27 | · | 22 | 10 | 51* | 48* | 13* | 25*
Cc1cc(NC(=O)c2cccc(COc3ccc(Br)cc3)c2)no1 | 15 | -4 | 28 | 5 | 49* | 19 | 41* | -15
Cc1ccc(S(=O)(=O)N(CC(=O)c2ccccc2)C(=O)N2CCN(C)CC2)cc1 | · | 3 | · | 11 | · | · | · | ·
CC(C)C(=O)Nc1ccc2nn(-c3ccccc3)nc2c1 | -19 | 0 | 45 | 54* | 48* | 15 | -34 | -155
Cc1nc2ccccc2n1CC(O)COCC1CC=CCC1 (centres undefined) | 14 | -29 | 7 | 8 | 44* | 40 | -1 | 11
CCOC(=O)N1CCC(Nc2ncnc3c2cnn3-c2ccc(C)cc2C)CC1 | 16 | -11 | 22 | 19 | 64* | 49* | 14* | 14
COc1ccc(CN(C)S(=O)(=O)c2nnc(NC(=O)c3cccc(F)c3)s2)cc1 | · | 0 | · | -7 | · | · | · | ·
COc1ccc(NS(=O)(=O)c2ccc(NC(=O)c3ccc(CN4CCOCC4)cc3)cc2)cc1 | 20 | -7 | · | 33 | 73* | 66* | 16* | 14
COc1ccc(Nc2c(C3CC3)nc3nc(C)cc(C)n23)cc1 | · | · | · | 5 | · | · | · | ·
COCCNC(=O)C1(C)CCCN(CCOc2ccc(Cl)cc2)C1 (centres undefined) | · | · | · | -11 | · | · | · | ·
Nc1ncnc2c1nc(-c1ccccc1)n2C1OC(CO)C(O)C1O (centres undefined) | · | · | · | -12 | · | · | · | ·
CCc1nnc(NC(=O)c2ccc(OC)cc2OC)s1 | -47 | -7 | 34 | 28 | 49* | 13 | -28 | -118
Cc1c(C(=O)OCCOc2ccccc2)[nH]c2c1C(=O)CCC2 | -19 | 8 | 7 | 21 | 59* | 29 | -18 | -107
Cc1sc2ncnc(NCC3COc4ccccc4O3)c2c1C (centres undefined) | 27 | -6 | 16 | 38 | 74* | 83* | 32* | 23*
CCC(=O)OCC(=O)N=c1sccn1Cc1ccccc1Cl | · | 8 | · | 8 | · | · | · | ·
O=C(CSc1nnc(-c2cccnc2)s1)Nc1ccnc2ccccc12 | 20 | 10 | 7 | 30 | 72* | 82* | 22* | 18*
O=C(O)c1c2c(nc3ccccc13)/C(=C/c1ccc(OC(F)F)cc1)CCC2 | · | 5 | · | 2 | · | · | · | ·
CCOC(=O)C1=CCC(c2ccc(C#N)cc2)N(S(=O)(=O)c2ccc(C)cc2)C1 (centres undefined) | · | · | · | -1 | · | · | · | ·
